Assay results taken from PubChem BioAssay AID1159580 (chemical genetic matrix, 2015).
Screen size: about 5,500 compounds; about 2,000 (36%) were called active. Another 18% or so got no clear call; they are omitted. Rule as the data show it: active = normalized growth mostly below about 0.91 (no sharp cut-off); inconclusive = no clear call, values can overlap the other calls; inactive = mostly above about 0.92. Some of the results follow.

Test: chemical genetic growth profiling, strain panel (AID 1159580);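 also: tested at 20 µM; growth read once vehicle control cultures reached saturation at 30 °C; 1 = growth at the plate median or of vehicle wells; lower values mean less growth of the strain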
Conditions: growth OD

Measured: normalized growth

COc1c2ccoc2nc2c(OC)c(OCC(O)C(C)(C)O)ccc12 (configuration not stated)
inactive: S. cerevisiae deletion strains, locus YJR075W, strain HOC1, stronger effect = lower value 1.07 | S. cerevisiae deletion strains, locus YKL009W, strain mrt4, stronger effect = lower value 0.944 | S. cerevisiae deletion strains, locus YKL068W, stronger effect = lower value 0.978 | S. cerevisiae deletion strains, locus YKL085W, strain MDH1 (second series), stronger effect = lower value 1 | S. cerevisiae deletion strains, locus YKL085W, strain MDH1, stronger effect = lower value 1 | S. cerevisiae deletion strains, locus YKL160W, strain elf1, stronger effect = lower value 1.03 | S. cerevisiae deletion strains, locus YKL190W, strain CNB1, stronger effect = lower value 0.979 | S. cerevisiae deletion strains, locus YKR001C, strain vps1, stronger effect = lower value 0.985 | S. cerevisiae deletion strains, locus YKR026C, strain gcn3, stronger effect = lower value 1.02 | S. cerevisiae deletion strains, locus YKR091W, strain srl3, stronger effect = lower value 1.01 | S. cerevisiae deletion strains, locus YLL001W, strain dnm1, stronger effect = lower value 1.03 | S. cerevisiae deletion strains, locus YLL026W, stronger effect = lower value 1.01 | S. cerevisiae deletion strains, locus YLL041C, strain sdh2, stronger effect = lower value 1.02 | S. cerevisiae deletion strains, locus YLR027C, strain aat2, stronger effect = lower value 1.03 | S. cerevisiae deletion strains, locus YLR039C, strain RIC1, stronger effect = lower value 0.974 | S. cerevisiae deletion strains, locus YLR058C, strain SHM2, stronger effect = lower value 0.991 | S. cerevisiae deletion strains, locus YLR102C, strain apc9, stronger effect = lower value 0.99 | S. cerevisiae deletion strains, locus YLR113W, strain HOG1, stronger effect = lower value 1.03 | S. cerevisiae deletion strains, locus YLR221C, strain rsa3, stronger effect = lower value 1.03 | S. cerevisiae deletion strains, locus YLR258W, strain gsy2, stronger effect = lower value 1.02 | S. cerevisiae deletion strains, locus YLR262C, strain YPT6 (second series), stronger effect = lower value 1.04 | S. cerevisiae deletion strains, locus YLR262C, strain YPT6, stronger effect = lower value 0.938 | S. cerevisiae deletion strains, locus YLR268W, strain sec22, stronger effect = lower value 1.02 | S. cerevisiae deletion strains, locus YLR320W, strain mms22, stronger effect = lower value 1.03 | S. cerevisiae deletion strains, locus YLR330W, strain CHS5, stronger effect = lower value 0.992 | S. cerevisiae deletion strains, locus YLR342W, strain FKS1 (second series), stronger effect = lower value 0.992 | S. cerevisiae deletion strains, locus YLR342W, strain FKS1, stronger effect = lower value 1.02 | S. cerevisiae deletion strains, locus YLR357W, strain rsc2, stronger effect = lower value 1.06 | S. cerevisiae deletion strains, locus YLR370C, strain arc18, stronger effect = lower value 1.01 | S. cerevisiae deletion strains, locus YLR371W, strain rom2, stronger effect = lower value 0.976 | S. cerevisiae deletion strains, locus YLR384C, strain iki3, stronger effect = lower value 1 | S. cerevisiae deletion strains, locus YLR418C, strain cdc73, stronger effect = lower value 1.04 | S. cerevisiae deletion strains, locus YML016C, strain PPZ1, stronger effect = lower value 0.99 | S. cerevisiae deletion strains, locus YML032C, strain rad52, stronger effect = lower value 0.974 | S. cerevisiae deletion strains, locus YML120C, strain ndi1, stronger effect = lower value 1.02 | S. cerevisiae deletion strains, locus YML124C, strain tub3, stronger effect = lower value 0.99 | S. cerevisiae deletion strains, locus YMR058W, strain fet3, stronger effect = lower value 1.03 | S. cerevisiae deletion strains, locus YMR078C, strain ctf18, stronger effect = lower value 0.97 | S. cerevisiae deletion strains, locus YMR125W, strain sto1, stronger effect = lower value 1.04 | S. cerevisiae deletion strains, locus YMR129W, stronger effect = lower value 1.01 | S. cerevisiae deletion strains, locus YMR205C, strain PFK2, stronger effect = lower value 1.04 | S. cerevisiae deletion strains, locus YMR223W, strain ubp8, stronger effect = lower value 0.961 | S. cerevisiae deletion strains, locus YMR231W, strain pep5, stronger effect = lower value 1 | S. cerevisiae deletion strains, locus YMR263W, strain SAP30, stronger effect = lower value 1.01 | S. cerevisiae deletion strains, locus YMR307W, strain GAS1, stronger effect = lower value 0.941 | S. cerevisiae deletion strains, locus YNL067W, strain RPL9B, stronger effect = lower value 1.03 | S. cerevisiae deletion strains, locus YNL071W, strain lat1, stronger effect = lower value 1.02 | S. cerevisiae deletion strains, locus YNL128W, strain TEP1, stronger effect = lower value 1.01 | S. cerevisiae deletion strains, locus YNL153C, strain GIM3, stronger effect = lower value 1.02 | S. cerevisiae deletion strains, locus YNL183C, strain NPR1, stronger effect = lower value 0.985 | S. cerevisiae deletion strains, locus YNL209W, strain ssb2, stronger effect = lower value 1.02 | S. cerevisiae deletion strains, locus YNL233W, strain BNI4, stronger effect = lower value 1.02 | S. cerevisiae deletion strains, locus YNL248C, strain rpa49, stronger effect = lower value 1.02 | S. cerevisiae deletion strains, locus YNL250W, strain rad50, stronger effect = lower value 0.989 | S. cerevisiae deletion strains, locus YNL271C, strain bni1, stronger effect = lower value 0.989 | S. cerevisiae deletion strains, locus YNL298W, strain CLA4, stronger effect = lower value 0.975 | S. cerevisiae deletion strains, locus YNL307C, strain MCK1, stronger effect = lower value 0.976 | S. cerevisiae deletion strains, locus YNL322C, strain KRE1 (second series), stronger effect = lower value 1.03 | S. cerevisiae deletion strains, locus YNL322C, strain KRE1, stronger effect = lower value 0.995 | S. cerevisiae deletion strains, locus YNR049C, strain mso1, stronger effect = lower value 1.02 | S. cerevisiae deletion strains, locus YNR052C, strain pop2, stronger effect = lower value 0.962 | S. cerevisiae deletion strains, locus YOL006C, strain TOP1, stronger effect = lower value 1.01 | S. cerevisiae deletion strains, locus YOL012C, strain htz1 1.86 | S. cerevisiae deletion strains, locus YOL147C, strain pex11, stronger effect = lower value 0.996 | S. cerevisiae deletion strains, locus YOR001W, strain rrp6, stronger effect = lower value 1.02 | S. cerevisiae deletion strains, locus YOR061W, strain CKA2, stronger effect = lower value 0.997 | S. cerevisiae deletion strains, locus YOR069W, strain VPS5, stronger effect = lower value 0.99 | S. cerevisiae deletion strains, locus YOR070C, strain gyp1, stronger effect = lower value 1 | S. cerevisiae deletion strains, locus YOR080W, strain dia2, stronger effect = lower value 0.999 | S. cerevisiae deletion strains, locus YOR083W, strain WHI5, stronger effect = lower value 1.03 | S. cerevisiae deletion strains, locus YOR106W, strain vam3, stronger effect = lower value 1.04 | S. cerevisiae deletion strains, locus YOR136W, strain idh2, stronger effect = lower value 0.982 | S. cerevisiae deletion strains, locus YOR144C, strain elg1, stronger effect = lower value 0.978 | S. cerevisiae deletion strains, locus YOR184W, strain ser1, stronger effect = lower value 0.946 | S. cerevisiae deletion strains, locus YOR231W, strain MKK1, stronger effect = lower value 1.01 | S. cerevisiae deletion strains, locus YOR265W, strain rbl2, stronger effect = lower value 1 | S. cerevisiae deletion strains, locus YOR270C, strain vph1, stronger effect = lower value 1.07 | S. cerevisiae deletion strains, locus YOR290C, strain snf2, stronger effect = lower value 1.02 | S. cerevisiae deletion strains, locus YOR316C, strain cot1, stronger effect = lower value 0.99 | S. cerevisiae deletion strains, locus YPL051W, strain arl3, stronger effect = lower value 1.05 | S. cerevisiae deletion strains, locus YPL055C, strain LGE1, stronger effect = lower value 1.03 | S. cerevisiae deletion strains, locus YPL078C, strain atp4, stronger effect = lower value 1.03 | S. cerevisiae deletion strains, locus YPL106C, strain sse1, stronger effect = lower value 1.02 | S. cerevisiae deletion strains, locus YPL240C, strain hsp82, stronger effect = lower value 1 | S. cerevisiae deletion strains, locus YPL241C, strain CIN2, stronger effect = lower value 0.992 | S. cerevisiae deletion strains, locus YPL256C, strain CLN2, stronger effect = lower value 1.03 | S. cerevisiae deletion strains, locus YPR119W, strain clb2, stronger effect = lower value 0.998 | S. cerevisiae deletion strains, locus YPR141C, strain kar3, stronger effect = lower value 0.995 | S. cerevisiae deletion strains, locus YPR163C, strain tif3, stronger effect = lower value 0.98 | S. cerevisiae deletion strains, locus YPR167C, strain met16, stronger effect = lower value 0.992 | S. cerevisiae deletion strains, strain wtn01, stronger effect = lower value 1.02 | S. cerevisiae strains, strain wild type, stronger effect = lower value 0.996
